Test [1] in a line: qHTS assay for small molecule agonists of the p53 signaling pathway (AID 651631; calls by dose curve; note: nearly all actives have a fitted effect of over 15% in size; note: potency is the fitted concentration of half-maximal effect). Put shortly:
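Agonist mode screen using a stably integrated beta-lactamase gene under p53 response elements in HCT-116 cells. Compound exposure lasts 16 h at 37 °C; fluorescence intensity is measured following 2 h FRET substrate loading.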

The nature of test [2]: qHTS assay for small molecules that induce genotoxicity in human embryonic kidney cells expressing luciferase-tagged ATAD5 (AID 651632). Note: nearly all actives have a fitted effect of over 15% in size. Note: potency is the fitted concentration of half-maximal effect. Put shortly:
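ATAD5-luc HEK293T, 2,000 cells/well; cpd or DMSO pin-transferred; 16 hr, 37C/5% CO2; Amplite 30 min RT; luminescence.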

Test [3] is described as follows: qHTS assay for small molecules that induce genotoxicity in human embryonic kidney cells expressing luciferase-tagged ATAD5 - cell viability (AID 651634; calls by dose curve; note: nearly all actives have a fitted effect of over 25% in size; note: potency is the fitted concentration of half-maximal effect). Put shortly: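 Fluorescence from CellTiter-Fluor, reporting protease activity within live cells, served as the viability read-out. HEK293T cells carrying luciferase-tagged ATAD5 had been treated with compound for 15.5 hr at 37C.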
In general terms: qHTS replaces the single test concentration by a dilution series.

Test [4] can be described thus: qHTS assay for small molecule disruptors of the mitochondrial membrane potential - cell viability (AID 720634; calls by dose curve;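 note: human HepG2 liver cancer cells; series mostly up to about 83 µM; nearly all actives have a fitted effect of over 20% in size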). In short, it runs like this: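 Cells: HepG2, 2,000/well, attached overnight. Compound 1 hr, 37 C/5% CO2. +m-MPI dye, +CellTiter-Glo 30 min RT. Readout: luminescence (ATP).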
Test [5] in a line: qHTS assay for small molecule disruptors of the mitochondrial membrane potential (AID 720635). Note: potency is the fitted concentration of half-maximal effect. Put shortly: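 HepG2 cells (2,000/well) attached overnight at 37C, then took compound for 1 hr at 37C, 5% CO2. Mito-MPS dye was added for 30 min; fluorescence was read at 490/535 nm (monomers) and 540/590 nm (aggregates).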
A short description of test [6]: qHTS assay to test for compound auto fluorescence at 590 nm (red) in HepG2 cells (AID 720674). In short, it runs like this: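 Intrinsic compound fluorescence in the red window (Ex/Em 540/590 nm) is measured in attached HepG2 cells exposed for 1 hr, DMSO vehicle as baseline, benchmarked to Rose Bengal sodium.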
Test [7] in a line: qHTS assay to test for compound auto fluorescence at 460 nm (blue) in HEK293 cells (AID 720678). In short, it runs like this:
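HEK293, 2,000 cells/well, 10% dialyzed FBS; attach 4-5 hr 37C; pin compound or DMSO; o/n 37C/5% CO2; fluorescence 405/460 nm; triamterene-equivalent units.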

Test [8] is described as follows: qHTS assay to test for compound auto fluorescence at 590 nm (red) in HEK293 cells (AID 720679). Put shortly:
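Intensity at 540nm excitation and 590nm emission is reported as Rose Bengal sodium-equivalent autofluorescence. Measurements followed overnight exposure (37C, 5% CO2) of HEK293 cells, 2,000 per well, to 23 nL compound.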

A short description of test [9]: qHTS assay to test for compound auto fluorescence at 535 nm (green) in HEK293 cells (AID 720680).
The nature of test [10]: qHTS assay to test for compound auto fluorescence at 460 nm (blue) in HEK293 cell free culture (AID 720681). Put shortly: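 Test compounds were pinned into cell-free culture medium (DMEM with 10% FBS) and fluorescence was read directly at Ex/Em 405/460 nm. Signals were expressed as fluorescence equivalents of triamterene, with DMSO vehicle as control.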
Test [11] is described as follows: qHTS assay to test for compound auto fluorescence at 535 nm (green) in HEK293 cell free culture (AID 720682). Put shortly: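 No cells present: wells hold DMEM supplemented with 10% FBS, into which compound or vehicle is pinned. Green emission is then recorded (485 nm excitation, 535 nm emission) and scaled to fluorescein.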
Test [12] is described as follows: qHTS assay to test for compound auto fluorescence at 590 nm (red) in HEK293 cell free culture (AID 720683). In short, it runs like this:
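Tox21 10K library compounds were pinned into cell-free DMEM with 10% FBS and fluorescence was read at excitation 540 nm. Activity is expressed as Rose Bengal sodium equivalency.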

Test [13] is described as follows: qHTS assay to test for compound auto fluorescence at 590 nm (red) in HepG2 cell free culture (AID 720684). In short, it runs like this:
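Red fluorescence (540 nm excitation, 590 nm emission) was measured after compound transfer into cell-free MEM supplemented with 10% FBS. Values are equivalencies against Rose Bengal sodium.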

The nature of test [14]: qHTS assay to test for compound auto fluorescence at 460 nm (blue) in HepG2 cell free culture (AID 720685). In short, it runs like this:
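Compound (23 nL) or DMSO pinned into cell-free MEM with 10% FBS; blue fluorescence read at 405/460 nm excitation/emission, expressed as auto-fluorescence equivalency to triamterene.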

Test [15] is described as follows: qHTS assay to test for compound auto fluorescence at 535 nm (green) in HepG2 cell free culture (AID 720686).
The nature of test [16]: qHTS assay to test for compound auto fluorescence at 460 nm (blue) in HepG2 cells (AID 720687). Put shortly:
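Cells (2,000/well in MEM with 10% FBS) attached overnight at 37 C, then were exposed to compound or DMSO for 1 hr at 37 C, 5% CO2. Fluorescence read at Ex/Em 405/460 nm, expressed as triamterene-equivalent signal.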

The nature of test [17]: qHTS assay to test for compound auto fluorescence at 535 nm (green) in HepG2 cells (AID 720675).
Test [18] has as its target Glucocorticoid receptor (Homo sapiens) (UniProt P04150). Nature of the test: qHTS assay to identify small molecule agonists of the glucocorticoid receptor (GR) signaling pathway (AID 720691; active = well fitted activation curve with a large enough effect in the signal ratio in the repeat runs, not every such curve was filed as active; inconclusive = weak or mixed curves, or effect the other way; inactive = no such curve, though single readings can be large or run the other way; the % refers to the signal ratio; note: potency is the fitted concentration of half-maximal effect). In short, it runs like this:
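Fluorescence intensity from LiveBLAzer B/G FRET substrate (2 h, room temperature) reports beta-lactamase expression driven by the glucocorticoid response element in GR-bla HeLa cells after 18 h compound exposure at 37 C.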

For test [19] the target is unchanged. Nature of the test: qHTS assay to identify small molecule antagonists of the glucocorticoid receptor (GR) signaling pathway (AID 720692; active = well fitted inhibition curve with a large enough effect in the signal ratio in the repeat runs, not every such curve was filed as active; inconclusive = weak or mixed curves, or effect the other way; inactive = no such curve, though single readings can be large or run the other way; the % refers to the signal ratio). In short, it runs like this: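 HeLa GR-bla cells; cmpd + dex 5 nM final, 18 h 37 C; LiveBLAzer B/G FRET substrate 2 h RT; fluorescence intensity read. Antagonist mode, qHTS.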
The nature of test [20]: qHTS assay for small molecule agonists of the p53 signaling pathway - cell viability (AID 651633; calls by dose curve;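 note: p53RE-bla HCT reporter cells with a stable beta-lactamase p53 reporter; series mostly up to about 83 µM; nearly all actives have a fitted effect of over 30% in size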). Put shortly: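 p53RE-bla cells, seeded at 4,000 per well and rested 5 h at 37 C/5% CO2, received compounds in DMSO for 16 h at 37 C. CellTiter-Glo was then added, and luminescence was read after 30 min at room temperature to gauge cytotoxicity.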

Several values for one entry are separate records, joined by “and”; a condition that tells them apart may be missing. Identical values can stand only once. Activity calls are given as the source filed them. Unless noted, calls come from the whole dose curve; as a rule, active = well fitted curve in the direction sought with a large enough effect in the repeat runs; inconclusive = weak or mixed curves; inactive = no such curve, though single readings can be large; an effect the other way counts as inactive or inconclusive.

These results are taken from PubChem BioAssay (Tox21).

Glucocorticoid receptor (Homo sapiens), sequence (P04150 whole entry, looked up): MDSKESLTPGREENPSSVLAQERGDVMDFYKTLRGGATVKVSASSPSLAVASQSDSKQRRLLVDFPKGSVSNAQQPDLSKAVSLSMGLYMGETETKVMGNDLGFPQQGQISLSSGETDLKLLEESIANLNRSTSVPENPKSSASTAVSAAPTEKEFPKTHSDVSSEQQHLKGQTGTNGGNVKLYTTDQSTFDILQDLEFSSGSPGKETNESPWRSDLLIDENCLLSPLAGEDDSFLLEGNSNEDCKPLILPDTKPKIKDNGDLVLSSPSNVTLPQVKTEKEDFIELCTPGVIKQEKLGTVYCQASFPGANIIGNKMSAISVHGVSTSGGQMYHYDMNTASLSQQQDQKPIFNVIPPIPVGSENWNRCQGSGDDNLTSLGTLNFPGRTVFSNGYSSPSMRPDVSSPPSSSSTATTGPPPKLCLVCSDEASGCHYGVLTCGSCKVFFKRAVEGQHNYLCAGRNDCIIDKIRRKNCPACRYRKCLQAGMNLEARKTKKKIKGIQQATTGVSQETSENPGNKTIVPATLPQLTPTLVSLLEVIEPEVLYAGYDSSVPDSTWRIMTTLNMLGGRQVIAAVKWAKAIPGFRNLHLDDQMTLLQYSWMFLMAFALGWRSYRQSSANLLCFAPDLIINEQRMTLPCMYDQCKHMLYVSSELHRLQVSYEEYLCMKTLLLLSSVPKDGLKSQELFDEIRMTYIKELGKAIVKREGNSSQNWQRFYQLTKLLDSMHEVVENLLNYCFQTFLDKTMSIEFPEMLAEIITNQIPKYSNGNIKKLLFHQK

With `CCC(=O)Oc1ccc(/C(CC)=C(\CC)c2ccc(OC(=O)CC)cc2)cc1`, the figures for the Potency in test [1] and in [5] were 15.4 µM (active) and 8.63 µM (active), respectively. Besides, the Potency result in test [2], in test [3], in [4], in test [7], in test [10] and in test [14] was “inactive” each time. The Potency result in test [16] was “inactive”. Moreover, the call in [6], in test [8], in test [9], in test [11], in test [12] and in [13] was inactive. Also, the call in [15] was inactive.
`C=C(C)C(=O)OCCOC(=O)CC(C)=O`: the Potency result in test [1], in [2], in [3], in [4], in test [5] and in test [7] was “inactive” in each case. Also, the Potency result in test [10], in test [14], in [16], in test [18] and in test [19] was “inactive” throughout. Besides, the outcome in test [6], in test [17], in test [8], in [9], in test [11] and in test [12] was inactive. Moreover, the compound was called inactive in [13] and in test [15].
Consider `CNC(=O)N(c1ccccc1)c1ccccc1`, for which the Potency result in test [1], in [2], in test [20], in [3], in test [4] and in [7] was “inactive” in each case. For the same compound, the Potency result in test [10], in test [14] and in [16] was “inactive” throughout. The call in [6], in [8], in test [9], in test [11], in test [12] and in test [15] was inactive.
Regarding `c1cnc2c(n1)CCCC2`, the Potency result in [1], in test [2], in test [20], in test [4], in test [7] and in test [14] was “inactive” in each case. In addition, the Potency entry in test [16] is “inactive”. Further, the compound was classed as inactive in test [6], in [17], in [8], in test [9], in test [11] and in test [12]. Also, the call in test [15] was inactive.
Regarding `CCCCCCCCCCCC[N+](C)(C)CCCS(=O)(=O)[O-]`, the Potency result in test [1], in [2], in test [3], in test [4], in test [5] and in [7] was “inactive” each time. For the same compound, the Potency entry in test [10], in test [14], in test [16] and in test [18] was “inactive” in each case. In addition, the outcome in [6], in [17], in test [8], in test [9], in test [11] and in [12] was inactive. Also, the compound was classed as inactive in test [15].
As to `O=C(CCCCCCC(=O)Nc1ccccc1)NO`, the Potency in test [1] is 750 nM (active) and 668 nM (active); in test [2] it was 2.11 µM (active) and 1.68 µM (active). Also, the Potency entry in test [3], in test [4], in test [5], in [7], in test [10] and in test [14] was “inactive” throughout. Also, in test [16], the Potency entry was “inactive”. For the same compound, the result in test [6], in test [17], in test [9], in [11], in test [12] and in [13] was inactive. For the same compound, in [15], the compound was called inactive.
As to `O=S(=O)(c1ccccc1)c1ccc(Cl)cc1`, the Potency result in test [1], in test [2], in test [20], in test [3], in [7] and in test [10] was “inactive” throughout. Further, the Potency result in test [14], in test [16] and in test [19] was “inactive” each time. Besides, the result in test [6], in test [17], in test [8], in [9], in test [11] and in [12] was inactive. Further, the result in test [15] was inactive.
In the case of `CC(C)(C)C(=O)O`, the Potency result in test [1], in test [2], in test [20], in test [3], in test [7] and in test [10] was “inactive” throughout. Also, the Potency entry in test [14] and in test [16] was “inactive” in each case. The compound was called inactive in test [6], in test [17], in test [8], in test [11], in [12] and in test [13]. Further, the outcome in test [15] was inactive.
As for `CCCCC(=O)O[C@]1(C(=O)CO)CC[C@H]2[C@@H]3CCC4=CC(=O)CC[C@]4(C)[C@H]3[C@@H](O)C[C@@]21C`, the Potency entry in [1], in test [2], in test [3], in test [4], in test [5] and in [7] was “inactive” throughout. For the same compound, the Potency entry in test [10], in test [14] and in test [16] was “inactive” throughout. Also, the outcome in test [6], in [17], in test [8], in test [9], in [11] and in test [12] was inactive. Also, the outcome in [13] and in test [15] was inactive. Also, in test [18], the Potency was 42.5 nM [inconclusive] (active).
In the case of `CC(C)(C)CC(C)(C)c1ccc(OCCO)cc1`, the Potency result in [1], in test [2], in [4], in [7], in test [10] and in test [14] was “inactive” throughout. Besides, the Potency result in test [16] and in [18] was “inactive” in each case. The Potency in test [3] was 54.2 µM (active); in test [5] it was 60.8 µM (active). Also, the call in [6], in [17], in [8], in test [9], in [11] and in [13] was inactive. For the same compound, the compound was classed as inactive in test [15].
Turning to `CC(C)CCCCCCOC(=O)CCCCC(=O)OCCCCCCC(C)C`, the Potency result in test [1], in [2], in test [20], in test [3], in [7] and in [10] was “inactive” throughout. The Potency result in test [14], in [16], in [18] and in test [19] was “inactive” in each case. In addition, the compound was classed as inactive in [6], in test [17], in test [8], in test [9], in test [11] and in test [13]. Moreover, the result in test [15] was inactive.
